Assay [1] can be described thus: ATG_SREBP_CIS: Attagene CIS-FACTORIAL HepG2 Assay for human Sterol Regulatory Element Binding (SREBP) (AID 2282962). To be noted: HepG2 Attagene cis-factorial SREBP reporter, mRNA; actives raise or lower the signal. The gist of the method: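 Readout: fluorescent reporter-transcript peaks resolved by capillary electrophoresis after RT-PCR. Cells were human HepG2 carrying transfected cis-promoter reporter constructs, dosed for 24 h. Gain or loss of signal was fitted against DMSO controls.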

Assay [2] in a line: ATG_M_32_TRANS: Attagene TRANS-FACTORIAL HepG2 Assay for M32 Transcription Factor (Internal Marker) (AID 2282984; active means hit-call score of the fitted dose curve at least 0.9, where 1 is the maximum;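 further: transcript level of a background control reporter unit measured by RT-PCR and capillary electrophoresis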). To be noted: HepG2 Attagene TRANS M32 internal marker reporter. A digest of the protocol: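 Fluorescence-detected mRNA induction, HepG2 liver cells, 24 h after dosing. Multiple GAL4-UAS reporter units introduced by transient transfection; background-control endpoint analysed for gain of signal against DMSO.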

Assay [3] can be described thus: ATG_NFI_CIS: Attagene CIS-FACTORIAL HepG2 Assay for human Nuclear Factor I (NFI) (AID 2282989). As to conditions: HepG2 cis-regulatory reporter, NFI response element transcription; actives raise or lower the signal. A digest of the protocol: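 Read-out: reporter mRNA via RT-PCR plus capillary electrophoresis with fluorescence detection. Transiently transfected HepG2 (endogenous TF activity on cis promoters), 24 h compound exposure; gain or loss of signal fitted against DMSO.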

Assay [4] deals with Nuclear receptor subfamily 1 group I member 2 (Homo sapiens) (UniProt O75469). As to the kind of experiment: ATG_PXR_TRANS: Attagene TRANS-FACTORIAL HepG2 Assay for human Pregnane X Receptor (PXR) (AID 2283008; active means hit-call score of the fitted dose curve at least 0.9, where 1 is the maximum). A digest of the protocol:
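Trans-factorial format: exogenous NR-Gal4 fusion activity, not endogenous factor, in transfected human HepG2 liver cells. After 24 h dosing, RNA isolated, reverse-transcribed, amplified and resolved by capillary electrophoresis; induction scored versus DMSO.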

A short description of assay [5]: ATG_XTT_Cytotoxicity: Cytotoxicity Assessment in the Attagene TRANS-FACTORIAL HepG2 Assay (AID 2283584; active means hit-call score of the fitted dose curve at least 0.9, where 1 is the maximum). A digest of the protocol:
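Viability endpoint from XTT after 24 h chemical exposure of reporter-transfected human HepG2 liver cells; signal loss fitted relative to DMSO negative control.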

The target in assay [6] is mouse Estrogen Receptor alpha (Era), Esr1 (gene 13982) (UniProt P19785). As to the kind of experiment: NVS_NR_mERa: NovaScreen (NVS) Nuclear Receptor Binding Assay for mouse Estrogen Receptor alpha (Era) (AID 2283378; active means hit-call score of the fitted dose curve at least 0.9, where 1 is the maximum;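 further: hit means loss of bound radioligand signal relative to DMSO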). The gist of the method:
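Filter radiodetection of radioligand displacement from extracted receptor protein, measured 18 h post-dose. Single 25 uM concentration in duplicate initially, with concentration-series follow-up. Binding loss fitted relative to DMSO.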

For assay [7], the target named is human Peroxisome Proliferator-activated Receptor alpha (PPARa), PPARA (gene 5465) (UniProt Q07869). The assay can be described thus: ATG_PPARa_TRANS: Attagene TRANS-FACTORIAL HepG2 Assay for human Peroxisome Proliferator-activated Receptor alpha (PPARa) (AID 2283001; active means hit-call score of the fitted dose curve at least 0.9, where 1 is the maximum). The gist of the method:
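Exposure: 24 h, transiently transfected HepG2 cells. Endpoint: GAL4-UAS reporter mRNA, RT-PCR with capillary electrophoresis fluorescence. Baseline: DMSO; increases fitted.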

A short description of assay [8]: BSK_3C_TissueFactor: BioMAP Diversity Plus: 3C Assay for Tissue Factor Biomarker Activity (AID 2282997). To be noted: BioMAP 3C HUVEC, tissue factor biomarker readout; actives raise or lower the signal. A digest of the protocol:
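Tissue factor on primary human umbilical vein endothelium was read by ELISA 24 h after dosing, gain or loss relative to DMSO. Cytotoxicity ran alongside via SRB (0.1%, TCA-fixed, 560 nm).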

Read-out in assay [9]: Intercellular Adhesion Molecule 1 (ICAM1), ICAM1 (gene 3383)
The assay can be described thus: BSK_3C_ICAM1: BioMAP Diversity Plus: 3C Assay for Intercellular Adhesion Molecule 1 (ICAM1) Biomarker Activity (AID 2283003). To be noted: primary human endothelial cells (HUVEC); actives raise or lower the signal. The gist of the method:
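ELISA read-out of ICAM-1; HUVEC (primary human), 3C system, 24 h post-dosing; bidirectional fit vs DMSO baseline.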

Read-out in assay [10]: E-selectin (Homo sapiens) (UniProt P16581)
The assay can be described thus: BSK_3C_Eselectin: BioMAP Diversity Plus: 3C Assay for Eselectin Biomarker Activity (AID 2283015).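 On outcome: cell surface E-selectin protein quantified by ELISA 24 h after dosing.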 To be noted: primary human endothelial cells (HUVEC); actives raise or lower the signal. A digest of the protocol:
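E-selectin ELISA readout, fitted bidirectionally relative to DMSO, taken 24 h post-dosing in HUVEC cultures of the 3C system. Overt cytotoxicity tracked with sulforhodamine B staining of parallel wells.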

Read-out in assay [11]: Matrix Metallopeptidase 1 (MMP1), MMP1 (gene 4312)
As to the kind of experiment: BSK_BE3C_MMP1: BioMAP Diversity Plus: BE3C Assay for Matrix Metallopeptidase 1 (MMP1) Biomarker Activity (AID 2283024). To be noted: primary human bronchial epithelial cells; actives raise or lower the signal. The gist of the method:
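ELISA read-out of MMP1 in human lung bronchial epithelial primary cultures, 24 h post-dose; bidirectional curve fit vs DMSO baseline, gain or loss of signal scored.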

Read-out in assay [12]: Pselectin, SELP (gene 6403)
The assay can be described thus: BSK_4H_Pselectin: BioMAP Diversity Plus: 4H Assay for Pselectin Biomarker Activity (AID 2283026). As to conditions: primary human endothelial cells (HUVEC); actives raise or lower the signal. The gist of the method: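 HUVEC, 24 h chemical exposure; P-selectin read by ELISA. Bidirectional curve fit vs DMSO baseline; gain or loss of signal scored.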

Read-out in assay [13]: Human Leukocyte Antigen - DR isotype (HLADR), HLA-DRA (gene 3122)
The assay can be described thus: BSK_BE3C_HLADR: BioMAP Diversity Plus: BE3C Assay for Human Leukocyte Antigen - DR isotype (HLADR) Biomarker Activity (AID 2283032). To be noted: primary human bronchial epithelial cells; actives raise or lower the signal. A digest of the protocol: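 Primary human bronchial epithelial cells (BE3C); 24 h chemical exposure; HLA-DR by ELISA; bidirectional curve fit vs DMSO baseline.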

Read-out in assay [14]: Vascular cell adhesion molecule 1 (VCAM1), VCAM1 (gene 7412)
As to the kind of experiment: BSK_4H_VCAM1: BioMAP Diversity Plus: 4H Assay for Vascular cell adhesion molecule 1 (VCAM1) Biomarker Activity (AID 2283033).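 On outcome: cell-surface VCAM-1 protein measured by ELISA.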 To be noted: primary human endothelial cells (HUVEC); actives raise or lower the signal. The gist of the method: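 HUVEC, 24 h post-dose; VCAM-1 by ELISA. Bidirectional curve fit vs DMSO baseline. Parallel SRB total-protein stain (0.1% SRB after 10% TCA fixation, 560 nm) for cytotoxicity.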

Read-out in assay [15]: Interferon-gamma inducible Protein 10 (IP10), CXCL10 (gene 3627)
The assay can be described thus: BSK_BE3C_IP10: BioMAP Diversity Plus: BE3C Assay for Interferon-gamma inducible Protein 10 (IP10) Biomarker Activity (AID 2283034). As to conditions: primary human bronchial epithelial cells; actives raise or lower the signal. A digest of the protocol: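 ELISA readout of IP-10 in BE3C system: primary human bronchial epithelial cells, 24 h post-dosing; bidirectional curve fit vs DMSO baseline.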

Read-out in assay [16]: urokinase plasminogen activator (uPA), PLAU (gene 5328)
As to the kind of experiment: BSK_BE3C_uPA: BioMAP Diversity Plus: BE3C Assay for urokinase plasminogen activator (uPA) Biomarker Activity (AID 2283038).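 On outcome: uPA protein level quantified by ELISA in cell cultures; uPA read one day after compound addition.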 To be noted: primary human bronchial epithelial cells; actives raise or lower the signal. A digest of the protocol:
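ELISA for uPA on human primary bronchial epithelial cultures 24 h post-treatment, gain or loss against DMSO. Parallel SRB staining (0.1% after 10% TCA fixation, 560 nm) assessed overt cytotoxicity.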

Read-out in assay [17]: Interleukin-6 (IL6), IL6 (gene 3569)
As to the kind of experiment: BSK_CASM3C_IL6: BioMAP Diversity Plus: CASM3C Assay for Interleukin-6 (IL6) Biomarker Activity for (AID 2283040). As to conditions: primary human coronary artery smooth muscle cells; actives raise or lower the signal.

Read-out in assay [18]: Tissue Factor, F3 (gene 2152)
The assay can be described thus: BSK_CASM3C_TissueFactor: BioMAP Diversity Plus: CASM3C Assay for Tissue Factor Biomarker Activity (AID 2283052).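 Further: cell surface tissue factor protein level read by ELISA.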 As to conditions: primary human coronary artery smooth muscle cells; actives raise or lower the signal.

Read-out in assay [19]: Urokinase-type plasminogen activator receptor (uPAR), PLAUR (gene 5329)
As to the kind of experiment: BSK_CASM3C_uPAR: BioMAP Diversity Plus: CASM3C Assay for Urokinase-type plasminogen activator receptor (uPAR) Biomarker Activity (AID 2283054).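 Further: cell-surface uPAR protein level quantified by ELISA.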 To be noted: primary human coronary artery smooth muscle cells; actives raise or lower the signal.

Read-out in assay [20]: Tissue Factor, F3 (gene 2152)
As to the kind of experiment: BSK_LPS_TissueFactor: BioMAP Diversity Plus: LPS Assay for Tissue Factor Biomarker Activity (AID 2283084). To be noted: primary human HUVEC with PBMC; actives raise or lower the signal. The gist of the method:
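Compound was added to an endothelial cell/PBMC co-culture, and after 24 h tissue factor (CD142) was read by ELISA. Gain or loss of signal was fitted against a DMSO baseline, and parallel SRB staining (560 nm) tracked overt cytotoxicity.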

Each structure is given as a SMILES string. Where “and” joins values, the source holds several entries; their conditions need not be identical. Equal values may be shown once. Results filed as inconclusive are left out. Some compounds were tested as several samples or in several runs, with calls that do not always agree. Calls of active or inactive are those of the source. How the source made its calls, unless noted: active means hit-call score of the fitted dose curve at least 0.9, where 1 is the maximum; inactive means score below 0.9.

The text below walks through data of PubChem BioAssay (EPA / NIEHS).

Chain of E-selectin (Homo sapiens) (P16581 whole entry, looked up): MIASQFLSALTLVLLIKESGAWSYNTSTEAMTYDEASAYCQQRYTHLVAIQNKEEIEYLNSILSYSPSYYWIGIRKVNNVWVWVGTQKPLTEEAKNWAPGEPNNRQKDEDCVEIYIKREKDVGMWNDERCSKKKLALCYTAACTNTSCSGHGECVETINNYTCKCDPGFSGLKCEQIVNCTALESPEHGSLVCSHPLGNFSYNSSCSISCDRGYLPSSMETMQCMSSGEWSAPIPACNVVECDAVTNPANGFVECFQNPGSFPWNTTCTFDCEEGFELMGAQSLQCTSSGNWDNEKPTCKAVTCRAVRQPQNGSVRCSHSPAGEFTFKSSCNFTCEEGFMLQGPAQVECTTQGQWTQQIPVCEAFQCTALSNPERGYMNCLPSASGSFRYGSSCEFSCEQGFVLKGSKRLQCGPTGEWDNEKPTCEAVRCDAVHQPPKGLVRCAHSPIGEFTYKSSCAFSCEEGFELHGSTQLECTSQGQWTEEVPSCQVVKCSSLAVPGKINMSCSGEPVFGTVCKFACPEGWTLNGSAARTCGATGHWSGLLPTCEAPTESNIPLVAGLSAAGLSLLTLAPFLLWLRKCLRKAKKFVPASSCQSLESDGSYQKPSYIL
Chain of Nuclear receptor subfamily 1 group I member 2 (Homo sapiens) (O75469 whole entry, looked up, the tested form may be a part): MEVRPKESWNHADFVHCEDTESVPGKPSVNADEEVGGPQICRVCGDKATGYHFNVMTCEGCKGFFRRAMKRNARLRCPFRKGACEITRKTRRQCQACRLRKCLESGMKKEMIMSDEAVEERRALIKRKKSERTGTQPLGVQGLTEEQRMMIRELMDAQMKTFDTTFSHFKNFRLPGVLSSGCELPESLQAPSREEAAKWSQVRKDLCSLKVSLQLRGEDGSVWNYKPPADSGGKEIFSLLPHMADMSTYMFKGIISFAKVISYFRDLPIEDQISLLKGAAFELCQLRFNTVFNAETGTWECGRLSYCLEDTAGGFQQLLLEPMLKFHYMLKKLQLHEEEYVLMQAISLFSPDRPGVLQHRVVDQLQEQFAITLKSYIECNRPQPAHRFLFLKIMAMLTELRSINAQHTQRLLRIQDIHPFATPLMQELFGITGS
Chain of mouse Estrogen Receptor alpha (Era), Esr1 (gene 13982) (P19785 whole entry, looked up): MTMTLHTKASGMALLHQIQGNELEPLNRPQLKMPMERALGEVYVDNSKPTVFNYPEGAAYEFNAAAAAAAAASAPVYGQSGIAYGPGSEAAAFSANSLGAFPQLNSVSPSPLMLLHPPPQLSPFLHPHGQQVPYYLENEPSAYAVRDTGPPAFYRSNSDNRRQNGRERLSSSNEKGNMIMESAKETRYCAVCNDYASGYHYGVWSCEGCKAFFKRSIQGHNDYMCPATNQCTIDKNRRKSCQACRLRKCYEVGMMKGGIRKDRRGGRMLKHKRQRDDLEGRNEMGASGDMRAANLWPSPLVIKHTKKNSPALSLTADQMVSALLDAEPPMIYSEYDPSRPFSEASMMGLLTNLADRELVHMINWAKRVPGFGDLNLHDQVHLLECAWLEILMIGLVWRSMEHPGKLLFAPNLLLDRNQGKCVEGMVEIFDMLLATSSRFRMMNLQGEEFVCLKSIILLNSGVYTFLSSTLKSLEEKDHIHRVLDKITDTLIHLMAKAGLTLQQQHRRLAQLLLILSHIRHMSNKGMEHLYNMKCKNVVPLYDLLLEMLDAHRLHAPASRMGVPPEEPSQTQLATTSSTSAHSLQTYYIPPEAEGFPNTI
Chain of human Peroxisome Proliferator-activated Receptor alpha (PPARa), PPARA (gene 5465) (Q07869 whole entry, looked up, the tested form may be a part): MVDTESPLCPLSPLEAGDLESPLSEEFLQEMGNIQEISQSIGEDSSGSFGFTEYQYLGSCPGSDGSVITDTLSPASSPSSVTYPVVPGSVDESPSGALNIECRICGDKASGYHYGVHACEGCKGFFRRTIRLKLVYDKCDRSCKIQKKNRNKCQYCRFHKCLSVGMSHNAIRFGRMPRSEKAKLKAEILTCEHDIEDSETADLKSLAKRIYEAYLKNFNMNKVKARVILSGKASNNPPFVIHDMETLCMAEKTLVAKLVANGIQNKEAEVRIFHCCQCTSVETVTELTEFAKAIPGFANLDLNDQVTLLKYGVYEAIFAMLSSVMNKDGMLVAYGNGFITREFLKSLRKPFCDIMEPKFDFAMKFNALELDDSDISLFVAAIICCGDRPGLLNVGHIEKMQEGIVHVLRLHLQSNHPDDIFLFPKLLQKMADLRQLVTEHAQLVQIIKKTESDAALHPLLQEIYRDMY

By AC50 is commonly meant the concentration at which the activity in the assay is half-maximal. On to `CC1=CCCC(C)(C)C12CCC(C)O2` (configuration not stated), for which the compound was called inactive in assay [1], in assay [2], in assay [3] and in assay [5]. Besides, the half-maximal activity concentration (AC50) in assay [4] is 2.53 µM (active).
Turning to `Nc1nc(N)c2nc(-c3ccccc3)c(N)nc2n1`, in [6], the call was inactive.
Consider `CCOC(=O)c1ccccc1`, for which the call in assay [1], in assay [2], in assay [7] and in assay [4] was inactive.
Take `OC(C(F)(F)F)(C(F)(F)F)C(O)(C(F)(F)F)C(F)(F)F`: the AC50 was 23.7 µM (active) and 22.6 µM (active) in [8]; 40.6 µM (active) in assay [9]; 21.5 µM (active) and 30 µM (active) in assay [10]; 22.1 µM (active) and 21.4 µM (active) in [12]; 48.2 µM (active) and 45.4 µM (active) in [13]; 24.3 µM (active) and 30 µM (active) in assay [14]. Moreover, the concentration at half-maximal activity (AC50) in assay [15] is 42.6 µM (active) and 43.6 µM (active); in assay [16], 28.8 µM (active) and 32.2 µM (active); in assay [17], 41.2 µM (active); in [19] it was 19.3 µM (active) and 22.6 µM (active); in assay [20] it was 30 µM (active). Moreover, the outcome in assay [9], in assay [11], in assay [17] and in assay [18] was inactive.
Consider `CCC[Si](OC(C)=O)(OC(C)=O)OC(C)=O`, for which the result in assay [8], in assay [9], in assay [10], in [11], in assay [12] and in assay [13] was inactive. Also, the result in [14], in assay [15], in assay [16], in [17], in assay [18] and in assay [19] was inactive. The result in [20] was inactive. In addition, in assay [19], the half-maximal activity concentration (AC50) is 3.83 µM (active).
For the compound `O=[N+]([O-])c1cc(S(=O)(=O)Nc2ccccc2)ccc1Nc1ccccc1`, the AC50 in assay [8] was 34.8 µM (active); in assay [10], 13.3 µM (active); in assay [11], 5.29 µM (active) and 5.21 µM (active); in assay [12] it was 32.2 µM (active) and 31.7 µM (active); in [13], 31 µM (active) and 32 µM (active); in assay [14], 27.2 µM (active). Further, the concentration at half-maximal activity (AC50) is 32.4 µM (active) and 31.9 µM (active) in [15]; 34.9 µM (active) in assay [16]; 20 µM (active) and 10.3 µM (active) in assay [17]; 2.78 µM (active) in [20]. Further, the outcome in assay [8], in assay [9], in [10], in [14], in assay [16] and in assay [18] was inactive. The result in assay [19] and in assay [20] was inactive.
